According to ChEMBL document CHEMBL3988442, “University of Dundee, Small-Polar-MMV Screening Library” (2021):
For some assays here: Potency and affinity values are given separately.

Tests used:
Parameters in all cases: scale not given: direction of the effect not stated beside the values
[1] = target: Protein translocase subunit SecA (Escherichia coli (strain K12)) (UniProt P10408); assay: Assay to Identify E. coli SecA ATPase Inhibitors; assay type: functional; conditions: 30 µM
[2] = target: T1, Ubiquitin-activating enzyme e1, putative (Leishmania donovani (strain BPK282A1)) (UniProt E9BSI1); assay: Leishmania donovani Ubiquitin Activating Enzyme (LdE1); assay type: functional; conditions: 30 µM
T1 sequence (whole entry): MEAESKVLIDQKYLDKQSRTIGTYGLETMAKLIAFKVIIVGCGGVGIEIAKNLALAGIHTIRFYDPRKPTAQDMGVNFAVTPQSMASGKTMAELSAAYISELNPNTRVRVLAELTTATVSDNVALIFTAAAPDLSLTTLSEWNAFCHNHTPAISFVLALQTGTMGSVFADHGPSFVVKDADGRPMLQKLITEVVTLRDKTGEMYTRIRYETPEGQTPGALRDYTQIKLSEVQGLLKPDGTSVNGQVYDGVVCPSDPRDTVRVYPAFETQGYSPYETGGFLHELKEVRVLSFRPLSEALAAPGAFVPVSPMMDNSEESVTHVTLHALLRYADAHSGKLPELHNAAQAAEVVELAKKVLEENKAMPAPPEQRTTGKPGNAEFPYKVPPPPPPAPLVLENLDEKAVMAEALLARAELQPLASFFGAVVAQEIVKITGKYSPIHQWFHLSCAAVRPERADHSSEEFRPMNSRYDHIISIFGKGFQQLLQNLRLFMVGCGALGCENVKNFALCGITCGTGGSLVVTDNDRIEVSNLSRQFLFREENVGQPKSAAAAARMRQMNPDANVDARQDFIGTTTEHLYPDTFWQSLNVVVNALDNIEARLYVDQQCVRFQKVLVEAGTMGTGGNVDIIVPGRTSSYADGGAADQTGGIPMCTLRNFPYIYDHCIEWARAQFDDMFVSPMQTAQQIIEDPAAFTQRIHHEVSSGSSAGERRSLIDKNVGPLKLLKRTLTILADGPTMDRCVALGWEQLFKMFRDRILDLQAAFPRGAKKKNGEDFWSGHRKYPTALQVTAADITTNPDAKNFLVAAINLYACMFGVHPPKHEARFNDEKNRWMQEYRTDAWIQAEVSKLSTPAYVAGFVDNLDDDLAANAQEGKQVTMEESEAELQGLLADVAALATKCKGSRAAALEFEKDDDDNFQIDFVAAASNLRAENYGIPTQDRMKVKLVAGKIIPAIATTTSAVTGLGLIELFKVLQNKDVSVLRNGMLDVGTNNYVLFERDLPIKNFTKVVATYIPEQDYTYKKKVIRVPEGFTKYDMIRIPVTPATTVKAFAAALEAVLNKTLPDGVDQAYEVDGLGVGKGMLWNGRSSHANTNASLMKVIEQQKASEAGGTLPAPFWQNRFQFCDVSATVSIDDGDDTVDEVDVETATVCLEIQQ

[3] = target: AMP-activated protein kinase, AMPK (Homo sapiens) (UniProt P54646+O43741+P54619+Q9UGJ0+Q9Y478+Q13131+Q9UGI9); assay: AMP-dependent Kinase enzyme assay. An in vitro enzyme assay that detects ADP turnover that is directly proportional to AMPK activity. This uses naive AMPK that is activated during the assay with MK-8722; assay type: functional; conditions: 30 µM
[4] = target: Sialic acid-binding Ig-like lectin 9 (Homo sapiens) (UniProt Q9Y336); assay: Hs-Siglec9 ALPHAscreen SOP 20170721; conditions: 10 µM
Sialic acid-binding Ig-like lectin 9 (Homo sapiens), sequence (Q9Y336 whole entry): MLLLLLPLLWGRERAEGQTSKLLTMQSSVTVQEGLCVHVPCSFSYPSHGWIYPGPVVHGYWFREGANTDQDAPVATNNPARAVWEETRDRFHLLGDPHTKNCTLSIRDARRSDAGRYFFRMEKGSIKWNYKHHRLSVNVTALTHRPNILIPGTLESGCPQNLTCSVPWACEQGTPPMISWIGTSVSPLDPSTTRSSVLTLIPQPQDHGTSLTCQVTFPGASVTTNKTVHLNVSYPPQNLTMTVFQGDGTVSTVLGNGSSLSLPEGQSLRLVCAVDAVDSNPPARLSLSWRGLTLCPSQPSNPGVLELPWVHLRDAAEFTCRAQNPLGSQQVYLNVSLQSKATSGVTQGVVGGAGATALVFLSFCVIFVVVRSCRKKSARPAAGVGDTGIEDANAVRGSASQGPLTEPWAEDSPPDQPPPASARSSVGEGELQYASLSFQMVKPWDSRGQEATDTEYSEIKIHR

Trypanosoma cruzi = assay: Trypanosoma cruzi phosphomannomutase and mannose-1-phosphate guanylyltransferase assay; assay type: functional; conditions: 10 µM
[5] = target: T2, Arginase-2, mitochondrial (Homo sapiens) (UniProt P78540); assay: in vitro enzyme assay to detect the production of urea directly proportional to the activity of Arginase II; assay type: functional; conditions: 33.3 µM; further: in the data most compounds retested in dose-response had high values
T2 sequence (whole entry): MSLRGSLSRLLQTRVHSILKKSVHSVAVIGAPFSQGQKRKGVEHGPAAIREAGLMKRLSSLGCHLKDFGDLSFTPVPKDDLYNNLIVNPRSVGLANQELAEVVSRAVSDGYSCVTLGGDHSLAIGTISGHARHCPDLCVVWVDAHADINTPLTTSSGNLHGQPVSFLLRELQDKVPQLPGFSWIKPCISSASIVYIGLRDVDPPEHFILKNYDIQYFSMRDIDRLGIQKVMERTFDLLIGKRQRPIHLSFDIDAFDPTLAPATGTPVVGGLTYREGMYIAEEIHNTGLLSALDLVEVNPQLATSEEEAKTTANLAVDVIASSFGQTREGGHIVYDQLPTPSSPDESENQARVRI

[6] = target: T3, Proteasome subunit beta (Trypanosoma cruzi) (UniProt O96673); assay: Trypanosoma cruzi proteasome chymotrypsin-like activity (TcProtChymo) assay.; further: in the data most compounds retested in dose-response had high values; assay type: functional; conditions: 9.37 µM
T3 sequence (whole entry): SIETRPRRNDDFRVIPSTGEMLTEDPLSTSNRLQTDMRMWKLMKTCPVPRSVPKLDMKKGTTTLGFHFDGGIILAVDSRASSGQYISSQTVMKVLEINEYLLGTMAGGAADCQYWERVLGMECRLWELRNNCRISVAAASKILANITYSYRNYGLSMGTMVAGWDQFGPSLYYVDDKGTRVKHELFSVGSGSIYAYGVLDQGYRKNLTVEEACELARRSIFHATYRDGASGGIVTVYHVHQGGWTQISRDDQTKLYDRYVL

Homo sapiens = species: Homo sapiens; assay: To identify inhibition of the IFN signalling (Jak-Stat) pathway via expression of an eGFP reporter gene under the control of an IFN-stimulated response element (ISRE) containing MxA promoter.; assay type: functional; conditions: 30 µM
[7] = target: T4, Tyrosyl-tRNA synthetase, putative (Trypanosoma cruzi (strain CL Brener)) (UniProt Q4DSP6); assay: Trypanosoma cruzi tyrosyl tRNA synthetase (TcYRS) _High Tyrosine SOP; assay type: functional; conditions: 30 µM; further: in the data most compounds retested in dose-response had high values
T4 sequence (whole entry): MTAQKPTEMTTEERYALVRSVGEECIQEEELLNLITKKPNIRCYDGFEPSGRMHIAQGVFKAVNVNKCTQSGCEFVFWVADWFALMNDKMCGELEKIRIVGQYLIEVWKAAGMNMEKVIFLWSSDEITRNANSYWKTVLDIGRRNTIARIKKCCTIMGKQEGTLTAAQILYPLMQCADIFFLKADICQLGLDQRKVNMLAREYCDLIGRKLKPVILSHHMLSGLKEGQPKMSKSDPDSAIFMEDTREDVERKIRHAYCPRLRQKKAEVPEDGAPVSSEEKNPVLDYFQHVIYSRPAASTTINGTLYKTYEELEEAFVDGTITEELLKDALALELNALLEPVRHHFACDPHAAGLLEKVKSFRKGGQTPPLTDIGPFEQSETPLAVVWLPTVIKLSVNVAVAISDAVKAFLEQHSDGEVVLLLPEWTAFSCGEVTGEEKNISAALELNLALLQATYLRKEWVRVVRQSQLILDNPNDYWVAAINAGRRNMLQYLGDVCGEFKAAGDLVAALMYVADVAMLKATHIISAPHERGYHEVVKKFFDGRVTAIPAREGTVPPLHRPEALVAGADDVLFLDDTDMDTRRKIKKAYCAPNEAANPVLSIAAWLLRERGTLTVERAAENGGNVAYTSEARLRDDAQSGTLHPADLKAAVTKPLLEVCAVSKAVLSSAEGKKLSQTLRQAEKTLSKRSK

[8] = target: T4, Tyrosyl-tRNA synthetase, putative (Trypanosoma cruzi (strain CL Brener)); assay: Trypanosoma cruzi tyrosyl tRNA synthetase (TcYRS) SOP; assay type: functional; conditions: 30 µM
[9] = target: Chromo domain-containing protein 1 (Saccharomyces cerevisiae (strain ATCC 204508 / S288c) (Baker's yeast)) (UniProt P32657); assay: ScCHD-1 Enzyme Inhibition Assay; assay type: functional; conditions: 30 µM; further: in the data most compounds retested in dose-response had high values
Chromo domain-containing protein 1 (Saccharomyces cerevisiae (strain ATCC 204508 / S288c) (Baker's yeast)), sequence (P32657 whole entry, the tested form may be a part): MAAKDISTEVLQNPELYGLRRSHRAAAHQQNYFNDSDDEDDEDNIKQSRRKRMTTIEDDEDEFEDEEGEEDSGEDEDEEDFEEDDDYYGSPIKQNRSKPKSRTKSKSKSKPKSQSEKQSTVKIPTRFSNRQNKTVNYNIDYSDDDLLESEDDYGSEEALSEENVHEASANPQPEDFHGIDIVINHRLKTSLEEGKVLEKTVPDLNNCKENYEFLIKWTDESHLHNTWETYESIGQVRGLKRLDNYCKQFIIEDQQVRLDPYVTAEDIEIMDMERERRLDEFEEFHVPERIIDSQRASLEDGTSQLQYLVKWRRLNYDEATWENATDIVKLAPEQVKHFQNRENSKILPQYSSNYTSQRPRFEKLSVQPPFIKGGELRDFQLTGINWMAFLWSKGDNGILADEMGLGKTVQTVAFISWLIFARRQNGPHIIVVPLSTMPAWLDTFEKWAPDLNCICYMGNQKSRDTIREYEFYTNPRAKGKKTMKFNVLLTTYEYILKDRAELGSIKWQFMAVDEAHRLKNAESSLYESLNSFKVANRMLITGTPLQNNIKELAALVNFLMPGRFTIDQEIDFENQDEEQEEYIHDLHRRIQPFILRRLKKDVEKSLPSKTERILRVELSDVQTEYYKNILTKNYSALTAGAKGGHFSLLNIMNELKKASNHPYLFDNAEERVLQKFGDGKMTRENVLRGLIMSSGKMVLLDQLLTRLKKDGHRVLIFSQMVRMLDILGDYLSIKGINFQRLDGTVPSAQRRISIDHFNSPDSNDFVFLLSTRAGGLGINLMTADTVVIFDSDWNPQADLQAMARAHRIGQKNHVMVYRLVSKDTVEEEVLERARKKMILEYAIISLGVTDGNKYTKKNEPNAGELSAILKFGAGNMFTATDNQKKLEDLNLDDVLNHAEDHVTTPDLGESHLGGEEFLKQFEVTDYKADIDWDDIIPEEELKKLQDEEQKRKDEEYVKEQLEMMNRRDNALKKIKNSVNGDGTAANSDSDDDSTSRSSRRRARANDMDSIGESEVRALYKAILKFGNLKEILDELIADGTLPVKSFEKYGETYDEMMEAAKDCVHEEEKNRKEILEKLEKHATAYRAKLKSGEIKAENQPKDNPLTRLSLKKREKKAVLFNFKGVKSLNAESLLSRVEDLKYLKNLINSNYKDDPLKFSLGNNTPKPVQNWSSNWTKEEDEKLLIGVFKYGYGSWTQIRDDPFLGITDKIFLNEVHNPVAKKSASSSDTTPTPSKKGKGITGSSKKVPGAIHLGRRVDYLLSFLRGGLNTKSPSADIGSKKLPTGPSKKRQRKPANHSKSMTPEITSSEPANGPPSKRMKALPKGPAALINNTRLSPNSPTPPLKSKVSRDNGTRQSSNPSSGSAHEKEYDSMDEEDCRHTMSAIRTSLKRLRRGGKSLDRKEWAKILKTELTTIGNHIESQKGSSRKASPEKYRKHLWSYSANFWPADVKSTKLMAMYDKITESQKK

Protein translocase subunit SecA (Escherichia coli (strain K12)), sequence (P10408 whole entry): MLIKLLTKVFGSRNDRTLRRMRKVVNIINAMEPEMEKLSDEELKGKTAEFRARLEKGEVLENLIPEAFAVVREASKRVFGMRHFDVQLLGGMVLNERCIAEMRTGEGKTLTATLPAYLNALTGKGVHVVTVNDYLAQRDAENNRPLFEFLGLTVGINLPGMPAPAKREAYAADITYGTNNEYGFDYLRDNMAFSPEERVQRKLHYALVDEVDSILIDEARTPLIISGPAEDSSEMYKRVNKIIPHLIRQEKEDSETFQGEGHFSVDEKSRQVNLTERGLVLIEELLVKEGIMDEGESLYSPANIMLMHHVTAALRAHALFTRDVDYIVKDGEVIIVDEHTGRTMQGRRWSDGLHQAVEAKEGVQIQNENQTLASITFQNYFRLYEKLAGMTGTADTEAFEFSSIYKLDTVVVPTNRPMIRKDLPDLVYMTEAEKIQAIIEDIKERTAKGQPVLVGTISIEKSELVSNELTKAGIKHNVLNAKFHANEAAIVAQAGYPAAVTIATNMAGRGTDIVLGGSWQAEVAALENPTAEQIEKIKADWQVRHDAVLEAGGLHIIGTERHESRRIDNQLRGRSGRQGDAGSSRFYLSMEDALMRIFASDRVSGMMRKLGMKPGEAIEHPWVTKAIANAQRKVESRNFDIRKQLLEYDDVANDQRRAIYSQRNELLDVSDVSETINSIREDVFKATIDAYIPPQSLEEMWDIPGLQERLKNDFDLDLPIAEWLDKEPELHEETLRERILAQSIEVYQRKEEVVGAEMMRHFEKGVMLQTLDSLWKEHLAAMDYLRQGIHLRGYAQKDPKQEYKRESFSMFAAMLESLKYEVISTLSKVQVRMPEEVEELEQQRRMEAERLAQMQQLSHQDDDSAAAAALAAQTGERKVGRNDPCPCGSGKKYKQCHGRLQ

SMILES | Percent Effect [1] [%] | Percent Effect [2] [%] | Percent Effect [3] [%] | Percent Effect [4] [%] | Percent Effect (Trypanosoma cruzi) [%] | Percent Effect [5] [%] | Percent Effect [6] [%] | Percent Effect (Homo sapiens) [%] | Percent Effect [7] [%] | Percent Effect [8] [%] | Percent Effect [9] [%]
Cc1ccc(CN2CC[C@H]3OCC[C@@H](c4nc(C)no4)[C@H]3C2)cc1 | -4.22 | 5.41 | 2.69 | -2.48 | 7.14 | -4.14 | 15.3 | -21.7 | 0 | 10.3 | 0.212
CCn1ccnc1CN1CCN(CCOc2ccccc2OC)CC1 | -1.18 | 0 | -0.305 | 3.72 | 6.39 | 4.21 | 8.19 | 7.16 | 0.49 | 7.32 | -2.76
c1cnc(NCc2noc3c2CN(C2CCOCC2)CC3)nc1 | -4.67 | 18.7 | -2.09 | -2.32 | 3.86 | -46.8 | 15.7 | -2.62 | 7.29 | 22.5 | -7.21
CN(C)S(=O)(=O)N1CCC(Oc2cnccn2)CC1 | -5.97 | 13 | -2.04 | 3.81 | 1.28 | -1.94 | 20.2 | 6.27 | 4.23 | 14.1 | -9.34
Cc1ccc(N2CC3(COCCN(Cc4nccs4)C3)OCC2=O)s1 (stereo unspecified) | 4.24 | 7.79 | -1.49 | -11.2 | -7.59 | 9.68 | 17.8 | 8.7 | 3.17 | 8.97 | -11.1
Cc1cc(O)c(OCC(=O)/N=c2\[nH]cc(C)s2)cn1 | -5.77 | 18.4 | 3.17 | 0.981 | 3.6 | -5.92 | 5.85 | -4.26 | 5.32 | 10.4 | -2.08
O=C(NCC1CC1)C1=NOC2(CCN(Cc3ccc4c(c3)OCO4)C2)C1 (stereo unspecified) | -4.9 | 8 | 8.35 | 5 | -2.51 | -50.4 | 11.1 | 0.899 | 0 | -17.5 | -6.02
CC1c2ncc(Cn3cncn3)n2CCN1C(=O)C1CCOCC1 (stereo unspecified) | -4.07 | 10.7 | -5.52 | 0.0625 | 4.83 | -56.5 | 5.13 | -14.3 | 3.12 | 7.5 | -6.18
C1CC(NCc2nc(C3CC3)no2)CN(Cc2noc(C3CC3)n2)C1 (stereo unspecified) | -2.33 | 24.3 | -2.39 | -3.6 | -6.32 | -12.4 | 11.2 | 27 | -0.493 | 6.17 | -4.12
CC(C(N)=O)N(C)CCCc1cc(-c2ccccc2)no1 (stereo unspecified) | -2.48 | 13.5 | 3.69 | 0.652 | -9.75 | -0.185 | 7.54 | 10.5 | 5.94 | 13.4 | -3.63
O=C(CN1CCOC(Cn2cccn2)C1)Nc1nccs1 (stereo unspecified) | -3.64 | 21.6 | -3.52 | 14.3 | 6.22 | -1.29 | 8.8 | 7.16 | 5.94 | 25.6 | -6.75
Cc1nc(C2CCCN2CCCNS(C)(=O)=O)no1 (stereo unspecified) | -3.7 | 15.8 | -4.74 | 1.41 | 7.14 | 4.98 | 20.4 | -7.41 | 4.41 | 19.5 | -5.18
Cc1nc(N2CCCC2)nc2c1CCN(C(=O)C1CCCC1)CC2 | -2.37 | 4 | 0.866 | 2.33 | -3.54 | -4.4 | 15.2 | -11.3 | 9.52 | 10.3 | -6.44
Cc1ccc(CNC(=O)Nc2cc(C(F)(F)F)c[nH]c2=O)cn1 | -3.22 | 6.94 | 7.59 | -6.47 | 0.0972 | 4.42 | 11.6 | -18.5 | 6.32 | 12.8 | -5.05
Cc1nc2ccccc2nc1CN1CCCC1Cn1cncn1 (stereo unspecified) | -0.371 | 20.8 | -4.59 | -7.28 | 3.23 | 1.9 | 19.5 | 13.1 | 16.2 | 21.2 | -23.2
OCCn1nccc1C1CCN(CCCOc2ccc(F)cc2)CC1 | -5.89 | 0 | -3.35 | 3.53 | -0.28 | -2.88 | -3.64 | -5.47 | 9.36 | 16.1 | -0.509
